PubChem BioAssay AID686978 (National Center for Advancing Translational Sciences (NCATS), 2013)
In all, about 420,000 compounds went through this assay and about 64,000 (15%) were called active. Entries that show only a call come without a potency. Inconclusive results (about 27%) are left out. This is one part of a sample in which actives are shown more often than they occur. Unmarked numbers belong to inactive results. Calls come from the whole dose curve; as a rule, active = well fitted inhibition curve with a large enough effect; inconclusive = small, poorly fitted or top-dose-only effect; inactive = flat fitted curve, though single readings scatter.
Potency is the fitted concentration of half-maximal effect.

Assay: qHTS for Inhibitors of human tyrosyl-DNA phosphodiesterase 1 (TDP1): qHTS in cells in absence of CPT; note: nearly all actives have a fitted effect of over 55% in size
Details: DT40 Tdp1-/- hTDP1 cells, no CPT, ATP luminescence, 48 h; series mostly up to 46.2 µM
Text: Human tyrosyl-DNA phosphodiesterase 1 (TDP1) is a novel repair gene, and we propose to use it as a new target for anticancer drug development. TDP1 is not an essential protein, but under treatment with topoisomerase I poison (camptothecin: CPT), TDP1 works as a critical factor for cell survival. To directly identify novel TDP1 inhibitors active in a cellular environment, we have knocked-out the Tdp1 gene in chicken DT40 cells (Tdp1-/-) and generated a complemented counterpart cells that contains a stable transfection of the human TDP1 gene (Tdp1-/-;hTDP1 cells). For the primary screen, Tdp1-/-;hTDP1 cells will be exposed to small molecules in the presence or absence of CPT, and their growth kinetics will be evaluated after 48 hours by measuring ATP activity. […] The hit compounds will then be evaluated in the presence or absence of CPT using Tdp1-/- cells. […] In tertiary assays, biochemical gel-based assays will be used to assess whether the hit compounds specifically target TDP1.
To this end, we have screened this cell line against the MLSMR in two primary screens. In one screen we add CPT and in the other we screen in the absence of CPT; this AID represents the screen where CPT was absent.
NIH Chemical Genomics Center [NCGC]
NIH Molecular Libraries Probe Centers Network [MLPCN]
Assay Submitter (PI): Yves Pommier, NCI
DT40-hTDP1 cells without 20 nM Camptothecin (add 20 microL of DMSO in 1 L of cell culture medium) were dispensed at 400 cells/5microL/well in tissue culture treated 1536-well white wall/solid bottom assay plates (Greiner Bio-One North America, NC, U.S.A.) using a Multidrop Combi 8 channel dispenser (Thermo Fisher, Waltham, MA, USA). 23 nL compounds and controls were transferred using the pin tool (Kalypsys, San Diego, CA, USA) to the assay plates. The assay plates were then incubated at 37 masculineC for a minimum 48 hr. Three microL of Cell Titer Glo solution was added to the plates and incubated at RT in dark for 30 min. Luminescence was read using ViewLux (Perkin Elmer) with 1 sec exposure slow speed, high gain and 2x binning.
With `CN(C)C(=O)Oc1ccc(OCc2cccc[n+]2C)cc1` the Potency was “inactive”. For `CC(C)(c1ccc(OC[C@@H]2CO2)cc1)c1ccc(OC[C@H]2CO2)cc1`, the Potency was 11.9 µM (active). With `c1ccc2sc(N3CCNCC3)nc2c1` the Potency was “inactive”. In the case of `CN(C)CC1Oc2ccccc2OC1(O)c1ccccc1` (configuration not stated), the Potency is reported as 2.06 µM (active). For `O=C(Nc1cccc2ccccc12)N1CCC2(CC1)OCCO2`, the Potency was “inactive”. With `CN1CC[C@H](c2c(O)cc(O)c3c(=O)cc(-c4ccccc4Cl)oc23)[C@H](O)C1` the Potency was 0.0282 µM (active). In the case of `O=C1C[C@@H]2OCC=C3CN4CC[C@]56c7ccccc7N1[C@H]5[C@H]2[C@H]3C[C@H]46` (tested in a mixture with another compound), the Potency is reported as “inactive”. In the case of `NS(=O)(=O)c1ccc(CCNC(=O)c2ccc(Cl)c(S(=O)(=O)N3CCCCCC3)c2)cc1`, the Potency is reported as 23.1 µM (active). With `CC(C)c1ccc(OCC(=O)N2CCCN(C)CC2)cc1` the Potency was “inactive”. In the case of `CC(=O)NC(=O)NC(C)Cc1ccccc1` (configuration not stated), the Potency is reported as “inactive”. For `Cc1ccc(OC(=O)N(C)C[C@@H]2OCc3cnnn3CCCC(=O)N([C@H](C)CO)C[C@@H]2C)cc1`, the Potency was “inactive”. For `C=CCn1c(O)c(/C=N/N2CCOCC2)c(=O)[nH]c1=S`, the Potency was “inactive”. In the case of `COc1ccc(CCn2c(O)c(C=NCCCn3ccnc3)c(=O)[nH]c2=O)cc1OC`, the Potency is reported as “inactive”. In the case of `C=Cn1ccnc1P(=S)(c1cc(N(CC)CC)ns1)c1nccn1C=C`, the Potency is reported as “inactive”. In the case of `Fc1ccc(C(OCCN2CCN(C/C=C\c3ccccc3)CC2)c2ccc(F)cc2)cc1`, the Potency is reported as 6.68 µM (active). Compound `C1CC[C@H]([C@@]23C[C@H](C[C@H]4CCCN[C@H]42)[C@@H]2CCCCN2C3)NC1` has an activity change, negative = growth inhibition of -7.17% [at 9.04 µM]. For `CC(=NC1CCN(Cc2ccccc2)CC1)c1c(O)n(C)c(=O)n(C)c1=O`, the Potency was “inactive”. For `CCOP(=O)(OCC)C(Nc1cccc(C)c1)c1ccc(F)cc1` (configuration not stated), the Potency was 16.4 µM (active). In the case of `COc1ccc(NC(=O)N2Cc3ccccc3-n3nncc3C2)cc1`, the Potency is reported as “inactive”. With `O=[N+]([O-])c1cnc2ccc3ccccc3c2c1` the Potency was “inactive”. In the case of `N#CC1=C(N)Oc2c(c(=O)oc3ccccc23)C1c1ccccc1OC(=O)c1cccs1` (configuration not stated), the Potency is reported as 23.1 µM (active). For `CCCCCn1c(=O)c(C(=O)NCc2ccccn2)c(O)c2ccccc21`, the Potency was 20.6 µM (active). In the case of `CCCC[N+]1(C)C2CC(OC(=O)C(CO)c3ccccc3)CC1C1OC12` (configuration not stated), the Potency is reported as “inactive”. With `CC(C)c1ccc(-n2c(O)c(/C=N/N3CCOCC3)c(=O)[nH]c2=S)cc1` the Potency was “inactive”. With `O=C1NC(=O)C(Cc2ccccc2)C(=O)N1` the Potency was “inactive”. With `COc1ccc(-c2cc(NC=O)c3ncc(-c4cc(OC)c(OC)c(OC)c4)n3c2)c(OC)c1` the Potency was 0.82 µM (active). With `C[C@]12CC[C@H](O)CC1=C([N+](=O)[O-])CC1C2CC[C@@]2(C)C1CC[C@@H]2O` (some centres not stated) the Potency was “inactive”. For `COc1ccc(Cn2c(O)c(/C=C3/C=CC=N3)c(=O)[nH]c2=O)cc1`, the Potency was 16.4 µM (active). With `COc1ccccc1-n1c(O)c(C=NC2CC2)c(=O)[nH]c1=O` the Potency was “inactive”. With `Clc1cccc(Cl)c1Cl` the Potency was “inactive”. In the case of `CC(=O)c1ccc(OC(NC(=O)Cc2ccccc2)C(Cl)(Cl)Cl)cc1` (configuration not stated), the Potency is reported as “inactive”. With `Cc1cc(=O)oc2c(C)c(OCC(=O)N3CCN(Cc4ccc5c(c4)OCO5)CC3)ccc12` the Potency was “inactive”. For `Cc1ccc([C@H]2C[C@H](O)[C@@H](n3cc(COC(=O)c4ccccc4)nn3)CN2CC2CCCCC2)cc1`, the Potency was 20.6 µM (active). In the case of `CN1CCc2cc3c(cc2[C@H]1[C@@H]1OC(=O)c2c1ccc1c2OCO1)OCO3`, the Potency is reported as “inactive”. With `COC(=O)CN1C(=O)C2(C(C(=O)OC)=C(N)Oc3ccccc32)C2=C1CC(C)(C)CC2=O` (configuration not stated) the Potency was “inactive”. With `Cn1c(O)c(C=NCCCC(=O)O)c(=O)n(C)c1=O` the Potency was “inactive”. With `COP(=O)(OC)C(NC(=O)c1ccc(C)cc1)C(Cl)(Cl)Cl` (configuration not stated) the Potency was “inactive”. With `COC(=O)C(O)(c1ccc(NC(=O)c2ccco2)c(OC)c1)C(F)(F)F` (configuration not stated) the Potency was “inactive”. In the case of `CC(CCC(=O)O)C1CCC2C3C(O)C[C@@H]4CC(O)CC[C@@]4(C)C3CC[C@@]12C` (some centres not stated), the Potency is reported as “inactive”. In the case of `CN(C)C(=O)Oc1ccc(NC(=O)N2CCOCC2)cc1`, the Potency is reported as “inactive”. With `COc1cc(C(c2c(O)c3ccccc3oc2=O)c2c(C)n(C)n(-c3ccccc3)c2=O)ccc1O` (configuration not stated) the Potency was “inactive”. In the case of `CC(=C1C(=O)c2ccccc2C1=O)N1CCN(CCN=Cc2c(O)n(C)c(=O)n(C)c2=O)CC1`, the Potency is reported as “inactive”. With `CN(Cc1cccc2ncccc12)C(=O)c1cnn(-c2nccc(-c3ccccc3F)n2)c1C1CC1` the Potency was 3.66 µM (active). With `COc1ccc(-n2c(-c3ccccc3)nc3ccccc3c2=O)cc1` the Potency was 13 µM (active). In the case of `CCN1C[C@]2(COC)C(O)C[C@H](OC)[C@@]34C5C[C@]6(O)C(OC)C(O)[C@](OC(C)=O)(C5C6OC(=O)c5ccccc5)C(C(OC)C23)C14` (some centres not stated), the Potency is reported as “inactive”. For `COc1cccc(N2C(=O)NC(=O)/C(=C\c3cn(C)c4ccccc34)C2=O)c1`, the Potency was “inactive”. In the case of `CCCCCCCCCCCCn1ccc(=N)cc1`, the Potency is reported as 0.411 µM (active).
